Source: the supplement of paper PMC11732987, “Enantioselective OTUD7B fragment discovery through chemoproteomics screening and high-throughput optimisation” (Communications Chemistry, 2025)

Columns and labels:
Experiment in all cases: log2 ratio of Biotin-Ahx-Ub-VS probe labelling (fragment/DMSO); higher = less target engagement (more negative = stronger competition), active = hit call of the paper (q ≤ 0.05, log2 ratio ≤ -1)
Conditions in all cases: compound concentration: 200 uM; treatment time: 3 h
USP19 = molecular target: T1, USP19 (UniProt O94966)
T1 sequence (whole entry): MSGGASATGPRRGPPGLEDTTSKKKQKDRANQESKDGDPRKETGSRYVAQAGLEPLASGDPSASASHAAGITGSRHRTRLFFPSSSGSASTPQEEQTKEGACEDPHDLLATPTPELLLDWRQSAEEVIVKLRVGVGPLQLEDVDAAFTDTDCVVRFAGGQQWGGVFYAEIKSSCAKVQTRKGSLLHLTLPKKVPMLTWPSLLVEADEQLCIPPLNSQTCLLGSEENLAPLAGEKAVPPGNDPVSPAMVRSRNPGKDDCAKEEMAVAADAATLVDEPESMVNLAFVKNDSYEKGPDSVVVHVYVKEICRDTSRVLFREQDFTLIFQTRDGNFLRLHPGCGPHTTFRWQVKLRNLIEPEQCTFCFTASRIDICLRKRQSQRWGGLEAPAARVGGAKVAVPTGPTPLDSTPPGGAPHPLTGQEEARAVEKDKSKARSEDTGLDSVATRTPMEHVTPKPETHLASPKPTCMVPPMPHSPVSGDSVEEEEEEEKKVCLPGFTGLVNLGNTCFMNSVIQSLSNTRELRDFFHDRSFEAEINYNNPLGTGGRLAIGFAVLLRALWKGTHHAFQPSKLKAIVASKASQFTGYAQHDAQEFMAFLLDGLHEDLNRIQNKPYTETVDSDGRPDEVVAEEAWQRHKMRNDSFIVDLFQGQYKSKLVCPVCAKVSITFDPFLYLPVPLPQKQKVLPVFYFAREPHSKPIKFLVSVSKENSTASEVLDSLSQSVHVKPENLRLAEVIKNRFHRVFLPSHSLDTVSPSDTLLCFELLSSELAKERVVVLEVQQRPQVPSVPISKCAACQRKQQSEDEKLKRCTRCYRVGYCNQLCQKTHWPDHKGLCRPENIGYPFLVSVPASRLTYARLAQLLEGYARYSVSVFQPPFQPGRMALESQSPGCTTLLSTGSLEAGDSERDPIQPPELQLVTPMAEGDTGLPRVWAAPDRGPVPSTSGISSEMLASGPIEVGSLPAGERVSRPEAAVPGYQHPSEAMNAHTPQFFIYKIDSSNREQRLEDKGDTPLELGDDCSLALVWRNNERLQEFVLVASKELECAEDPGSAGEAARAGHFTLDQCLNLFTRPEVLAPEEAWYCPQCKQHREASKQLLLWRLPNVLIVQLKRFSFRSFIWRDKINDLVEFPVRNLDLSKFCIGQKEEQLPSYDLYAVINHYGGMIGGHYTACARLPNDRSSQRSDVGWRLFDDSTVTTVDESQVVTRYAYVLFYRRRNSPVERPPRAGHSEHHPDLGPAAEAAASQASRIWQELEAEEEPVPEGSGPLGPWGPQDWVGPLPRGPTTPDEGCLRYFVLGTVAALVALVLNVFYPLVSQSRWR
In short: (§1)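 Average log2 ratios of fragment over vehicle were obtained by unpaired t-test from global-median-normalised Spectronaut label-free quantities. Proteins with ≥2 unique peptides were included. HEK293T lysate (495 µg per sample) was treated in triplicate with fragment at 200 µM or vehicle for 3 h, then with Biotin-Ahx-Ub-VS at 0.5 µM final for 1 h, and labelled DUBs were NeutrAvidin-enriched and run by diaPASEF LC-MS/MS.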

USP22 = molecular target: T2, USP22 (UniProt Q9UPT9)
T2 sequence (whole entry): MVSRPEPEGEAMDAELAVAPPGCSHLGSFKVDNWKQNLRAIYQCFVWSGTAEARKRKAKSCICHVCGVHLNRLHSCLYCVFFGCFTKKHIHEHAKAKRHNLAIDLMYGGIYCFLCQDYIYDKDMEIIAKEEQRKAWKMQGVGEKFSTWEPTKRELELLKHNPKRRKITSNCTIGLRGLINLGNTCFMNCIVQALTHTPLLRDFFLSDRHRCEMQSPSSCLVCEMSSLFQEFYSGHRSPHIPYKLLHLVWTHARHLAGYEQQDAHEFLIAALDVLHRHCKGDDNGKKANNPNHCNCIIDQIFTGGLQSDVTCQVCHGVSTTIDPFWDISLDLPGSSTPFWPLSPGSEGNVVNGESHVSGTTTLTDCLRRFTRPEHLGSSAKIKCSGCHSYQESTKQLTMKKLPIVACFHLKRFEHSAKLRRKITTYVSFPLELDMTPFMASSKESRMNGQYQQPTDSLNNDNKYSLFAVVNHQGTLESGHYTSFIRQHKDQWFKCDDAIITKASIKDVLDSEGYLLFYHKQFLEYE
In short: as §1

USP24 = USP24 (UniProt Q9UPU5)
Chain of USP24 (Q9UPU5 whole entry): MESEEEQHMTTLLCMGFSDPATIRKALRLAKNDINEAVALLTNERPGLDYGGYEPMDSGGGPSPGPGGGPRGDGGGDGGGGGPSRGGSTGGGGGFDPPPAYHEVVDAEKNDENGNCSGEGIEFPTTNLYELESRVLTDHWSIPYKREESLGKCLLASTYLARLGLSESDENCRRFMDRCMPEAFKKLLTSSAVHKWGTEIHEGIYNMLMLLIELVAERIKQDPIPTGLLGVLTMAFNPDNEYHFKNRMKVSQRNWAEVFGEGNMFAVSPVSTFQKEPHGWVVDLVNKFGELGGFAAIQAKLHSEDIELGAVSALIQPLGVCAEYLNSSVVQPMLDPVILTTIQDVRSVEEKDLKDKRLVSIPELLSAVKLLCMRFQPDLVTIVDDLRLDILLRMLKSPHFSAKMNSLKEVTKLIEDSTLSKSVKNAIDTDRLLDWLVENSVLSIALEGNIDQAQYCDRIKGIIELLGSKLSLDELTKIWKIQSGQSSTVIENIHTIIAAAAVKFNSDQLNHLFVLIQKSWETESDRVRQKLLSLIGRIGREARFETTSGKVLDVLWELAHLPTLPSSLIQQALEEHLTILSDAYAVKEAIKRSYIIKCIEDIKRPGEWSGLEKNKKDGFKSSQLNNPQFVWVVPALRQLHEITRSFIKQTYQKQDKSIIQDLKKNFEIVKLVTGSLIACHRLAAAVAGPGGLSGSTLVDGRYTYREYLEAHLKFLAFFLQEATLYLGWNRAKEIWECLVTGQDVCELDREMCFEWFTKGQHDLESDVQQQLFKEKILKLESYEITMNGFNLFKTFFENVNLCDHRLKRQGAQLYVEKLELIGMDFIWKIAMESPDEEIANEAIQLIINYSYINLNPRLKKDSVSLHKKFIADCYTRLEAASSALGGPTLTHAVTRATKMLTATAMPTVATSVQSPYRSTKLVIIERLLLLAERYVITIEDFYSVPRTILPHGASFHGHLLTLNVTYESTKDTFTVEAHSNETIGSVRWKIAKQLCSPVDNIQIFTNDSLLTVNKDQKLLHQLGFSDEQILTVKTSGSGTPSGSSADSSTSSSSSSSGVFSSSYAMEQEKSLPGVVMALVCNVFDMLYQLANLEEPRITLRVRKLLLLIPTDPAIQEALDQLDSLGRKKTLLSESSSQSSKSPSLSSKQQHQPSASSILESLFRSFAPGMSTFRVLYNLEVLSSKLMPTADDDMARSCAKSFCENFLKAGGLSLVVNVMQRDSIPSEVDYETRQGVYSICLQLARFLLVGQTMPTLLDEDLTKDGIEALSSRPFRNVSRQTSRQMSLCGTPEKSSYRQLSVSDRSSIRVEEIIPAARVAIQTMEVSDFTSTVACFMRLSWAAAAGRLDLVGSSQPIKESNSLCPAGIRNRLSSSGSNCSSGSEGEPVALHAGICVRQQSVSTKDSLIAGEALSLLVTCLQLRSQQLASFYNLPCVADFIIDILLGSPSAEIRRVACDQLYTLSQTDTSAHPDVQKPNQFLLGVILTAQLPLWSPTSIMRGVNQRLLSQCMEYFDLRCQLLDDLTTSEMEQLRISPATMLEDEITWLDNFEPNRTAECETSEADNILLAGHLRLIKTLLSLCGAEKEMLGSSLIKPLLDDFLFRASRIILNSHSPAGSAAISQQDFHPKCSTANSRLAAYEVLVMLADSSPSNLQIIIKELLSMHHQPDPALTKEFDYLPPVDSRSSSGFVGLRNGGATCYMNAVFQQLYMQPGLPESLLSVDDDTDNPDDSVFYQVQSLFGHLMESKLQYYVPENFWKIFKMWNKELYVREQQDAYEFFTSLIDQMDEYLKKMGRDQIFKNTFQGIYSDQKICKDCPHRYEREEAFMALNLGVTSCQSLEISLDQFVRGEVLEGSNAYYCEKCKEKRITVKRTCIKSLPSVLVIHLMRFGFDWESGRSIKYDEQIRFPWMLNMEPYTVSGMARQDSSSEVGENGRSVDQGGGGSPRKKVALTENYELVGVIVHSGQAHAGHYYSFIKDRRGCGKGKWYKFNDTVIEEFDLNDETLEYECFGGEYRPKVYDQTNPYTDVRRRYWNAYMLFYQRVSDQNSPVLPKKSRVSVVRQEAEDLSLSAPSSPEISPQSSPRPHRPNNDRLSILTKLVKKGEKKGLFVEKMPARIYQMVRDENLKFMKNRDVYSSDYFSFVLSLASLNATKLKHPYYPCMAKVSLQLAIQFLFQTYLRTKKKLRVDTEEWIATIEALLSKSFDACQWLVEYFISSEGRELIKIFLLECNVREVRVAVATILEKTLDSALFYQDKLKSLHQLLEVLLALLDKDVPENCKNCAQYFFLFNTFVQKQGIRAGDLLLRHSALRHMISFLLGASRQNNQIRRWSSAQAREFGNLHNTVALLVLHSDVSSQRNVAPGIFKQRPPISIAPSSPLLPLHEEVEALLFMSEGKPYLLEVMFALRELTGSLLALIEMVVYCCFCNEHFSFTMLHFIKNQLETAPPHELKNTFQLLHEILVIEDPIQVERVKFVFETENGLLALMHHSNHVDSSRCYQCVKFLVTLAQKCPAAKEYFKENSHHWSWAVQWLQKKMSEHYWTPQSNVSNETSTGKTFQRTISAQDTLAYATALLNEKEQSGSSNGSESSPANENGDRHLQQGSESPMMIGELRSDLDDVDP
In short: as §1

USP25 = molecular target: T3, USP25 (UniProt Q9UHP3)
T3 sequence (whole entry): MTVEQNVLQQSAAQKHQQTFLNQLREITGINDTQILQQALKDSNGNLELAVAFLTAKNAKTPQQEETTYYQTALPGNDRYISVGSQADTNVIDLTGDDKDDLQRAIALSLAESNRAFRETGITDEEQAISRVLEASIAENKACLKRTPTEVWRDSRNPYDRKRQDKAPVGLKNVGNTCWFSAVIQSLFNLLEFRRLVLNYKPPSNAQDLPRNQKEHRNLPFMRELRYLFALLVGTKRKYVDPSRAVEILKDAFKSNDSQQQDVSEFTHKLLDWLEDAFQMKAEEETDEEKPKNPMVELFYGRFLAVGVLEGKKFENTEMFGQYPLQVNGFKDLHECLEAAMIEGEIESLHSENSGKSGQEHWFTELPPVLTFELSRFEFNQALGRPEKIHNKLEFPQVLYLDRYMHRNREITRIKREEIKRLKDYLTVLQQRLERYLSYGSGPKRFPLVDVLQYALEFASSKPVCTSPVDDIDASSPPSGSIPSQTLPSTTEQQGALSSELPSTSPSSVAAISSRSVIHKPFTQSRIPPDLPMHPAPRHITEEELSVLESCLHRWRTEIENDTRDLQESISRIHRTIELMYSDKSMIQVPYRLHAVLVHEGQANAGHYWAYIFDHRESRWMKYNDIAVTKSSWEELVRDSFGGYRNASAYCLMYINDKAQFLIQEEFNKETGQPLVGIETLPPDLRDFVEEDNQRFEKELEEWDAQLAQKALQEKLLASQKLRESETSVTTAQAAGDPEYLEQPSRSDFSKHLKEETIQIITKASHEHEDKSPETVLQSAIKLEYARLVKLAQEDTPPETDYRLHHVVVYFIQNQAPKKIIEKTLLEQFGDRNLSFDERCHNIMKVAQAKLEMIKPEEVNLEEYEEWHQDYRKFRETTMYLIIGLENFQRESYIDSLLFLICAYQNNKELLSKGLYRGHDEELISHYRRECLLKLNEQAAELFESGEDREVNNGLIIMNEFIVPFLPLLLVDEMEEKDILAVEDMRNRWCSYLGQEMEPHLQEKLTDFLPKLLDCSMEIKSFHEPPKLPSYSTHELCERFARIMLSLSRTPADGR
In short: as §1

USP28 = molecular target: T4, USP28 (UniProt Q96RU2)
T4 sequence (whole entry): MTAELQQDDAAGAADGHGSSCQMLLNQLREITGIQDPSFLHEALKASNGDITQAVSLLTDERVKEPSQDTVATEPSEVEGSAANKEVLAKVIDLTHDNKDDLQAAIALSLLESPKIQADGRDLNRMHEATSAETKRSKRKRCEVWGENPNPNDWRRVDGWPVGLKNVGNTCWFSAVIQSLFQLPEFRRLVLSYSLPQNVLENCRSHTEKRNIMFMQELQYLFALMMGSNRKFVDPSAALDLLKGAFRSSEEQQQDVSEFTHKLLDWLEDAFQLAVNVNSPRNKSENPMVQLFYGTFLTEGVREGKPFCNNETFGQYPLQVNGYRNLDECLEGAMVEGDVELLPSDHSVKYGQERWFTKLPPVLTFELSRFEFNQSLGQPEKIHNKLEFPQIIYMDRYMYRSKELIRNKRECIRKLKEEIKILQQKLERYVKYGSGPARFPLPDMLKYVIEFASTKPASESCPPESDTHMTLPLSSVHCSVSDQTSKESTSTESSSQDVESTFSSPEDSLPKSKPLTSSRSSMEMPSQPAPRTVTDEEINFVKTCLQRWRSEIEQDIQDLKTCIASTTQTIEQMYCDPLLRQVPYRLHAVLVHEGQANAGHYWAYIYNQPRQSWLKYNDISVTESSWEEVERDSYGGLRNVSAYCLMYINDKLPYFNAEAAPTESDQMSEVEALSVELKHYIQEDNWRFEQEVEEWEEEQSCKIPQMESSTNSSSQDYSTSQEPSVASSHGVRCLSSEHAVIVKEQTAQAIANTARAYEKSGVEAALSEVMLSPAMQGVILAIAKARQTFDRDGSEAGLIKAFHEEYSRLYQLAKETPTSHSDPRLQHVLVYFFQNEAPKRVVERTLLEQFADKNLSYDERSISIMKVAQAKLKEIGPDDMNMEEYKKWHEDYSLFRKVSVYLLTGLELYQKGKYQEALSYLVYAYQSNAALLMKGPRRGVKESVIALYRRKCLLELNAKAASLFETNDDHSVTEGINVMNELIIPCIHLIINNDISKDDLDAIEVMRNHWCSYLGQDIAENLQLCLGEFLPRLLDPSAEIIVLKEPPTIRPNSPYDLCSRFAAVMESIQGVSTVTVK
In short: as §1

Measured: log2 ratio of Biotin-Ahx-Ub-VS probe labelling

O=C(CCl)NC1CCCCNC1=O (stereo not given)
inactive: USP19 -0.125 | USP22 -0.0454 | USP24 -0.299 | USP25 -0.212 | USP28 -0.482
